# Measurements reported in PubChem BioAssay (NCI).
# About 79,000 compounds went through this panel and 15% of them were active in at least one assay; those are over-represented in the sample as a whole. Values without a mark were called inactive. Active and inactive are the calls of the source. Cut-off read from the data, not from the text of the source: active = growth inhibition above about 70%; inactive = the rest.
# Tests used:
# [1] = NCI Yeast Anticancer Drug Screen. Data for the rad50 strain (AID 155);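 note: 0% = growth of vehicle-only cultures of the same strain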; conditions: S. cerevisiae rad50 strain growth inhibition; at 50.0 µM; hits give high values
# Summary of the method: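 Compounds were tested on a yeast strain with an engineered DNA damage repair alteration; the reported value is growth inhibition normalised to vehicle treatment.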
# [2] = NCI Yeast Anticancer Drug Screen. Data for the mec2-1 strain (AID 157); conditions: S. cerevisiae mec2-1 strain, at 50.0 µM, hits give high values
# Summary of the method: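 Cells of the genetically defined mec2-1 yeast strain are incubated with test compound. Inhibition of growth is calculated against vehicle-treated controls.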
# [3] = NCI Yeast Anticancer Drug Screen. Data for the sgs1 mgt1 strain (AID 161);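 note: 0% = growth of cultures given vehicle only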; conditions: S. cerevisiae sgs1 mgt1 strain, at 50.0 µM, hits give high values
# Summary of the method: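 Inhibition of yeast growth, normalised to vehicle-treated controls, is reported for a strain bearing genetic alterations in DNA damage repair.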
# [4] = NCI Yeast Anticancer Drug Screen. Data for the cln2 rad14 strain (AID 165);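 note: 0% = growth equal to vehicle treated cultures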; conditions: S. cerevisiae cln2 rad14 strain, at 50.0 µM, hits give high values
# Summary of the method: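 The screen exposed genetically defined yeast (cln2 rad14) to test compounds and scored growth inhibition relative to vehicle-treated controls.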
# [5] = NCI Yeast Anticancer Drug Screen. Data for the bub3 strain (AID 167); conditions: S. cerevisiae bub3 mutant strain, at 50.0 µM, hits give high values
# Summary of the method: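 Growth of a checkpoint-deficient yeast mutant is measured after compound exposure. Values represent inhibition relative to vehicle.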
# [6] = NCI Yeast Anticancer Drug Screen. Data for the mlh1 rad18 strain (AID 175); conditions: S. cerevisiae mlh1 rad18 strain growth inhibition; at 50.0 µM; hits give high values
# Summary of the method: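 Compound-treated yeast growth, normalised to vehicle controls. Strain bears defined DNA repair mutations.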
SMILES,growth inhibition [1] [%],growth inhibition [2],growth inhibition [3],growth inhibition [4] [%],growth inhibition [5],growth inhibition [6]
CC(C)c1ccc(OCC2CCCO2)cc1 (configuration not stated),37.4,0.95%,39%,41.7,28.9%,27.4%
Cc1nc2c(=O)[nH]c3ccccc3c2o1,-3.25,7%,3.1%,-7,-10.3%,-32.4%
CC(C)c1nc(N)nc(N)n1,4.8,-23.8%,5.8%,12.8,1%,-16.8%
O=C(Nc1ccc(Cl)cc1)Nc1ccc(Cl)nn1,-29.2,7.85%,-10.1%,-39.8,-6.8%,-1.85%
O=C(Nc1cc(Cl)ccc1Cl)Oc1c(Cl)cc(Cl)c(Cl)c1[N+](=O)[O-],10.2,-37.1%,29.1%,-33.8,-0.55%,15.8%
COc1ccc(C(=O)/C=C/c2ccc(OCCSCCCCCCCCCCSCCOc3ccc(/C=C/C(=O)c4ccc(OC)c(OC)c4)cc3)cc2)cc1OC,-44.4,-26.1%,-28.2%,-6.35,-29.6%,-53.6%
CCN=C(NCC)N(CC)CC,-20.4,-5.75%,-12.8%,-11.6,25.3%,-11.8%
COc1ccc(N(C)S(=O)(=O)c2ccccc2)cc1,15.1,-8.9%,-3.65%,10.8,0.1%,15.8%
CC1=NNC(=O)C1,4.65,-0.4%,-8.1%,-14.8,-3.2%,2.9%
COc1cc2c(cc1O)C(Cc1ccccc1)N(C)CC2O (configuration not stated),-12.6,-4.7%,-4%,-5.7,-7.55%,0%
Cc1c(C)c2ccc(OC(C)C(=O)O)cc2oc1=O (configuration not stated),-10.9,0.8%,22.2%,31.5,10.1%,36%
CCCCCCCCCCCCCCCC(=O)NCC(=O)NC1C(CO)OC(Nc2ncnc3nc[nH]c23)C(O)C1O (configuration not stated),61.8,19%,82.7% (active),14.7,76.2% (active),-11.7%
CN(C)c1nc2oc(-c3ccccc3)c(-c3ccccc3)c2c2nncn12,9.65,7.45%,2.9%,16.9,12.1%,-22.5%
O=S(/C=C/C=C/S(=O)(=O)c1ccccc1)c1ccccc1 (configuration not stated),18.1,24.2%,30.5%,19.3,43.4%,74% (active)
O=C(COc1ccccc1)OC1CCCCC1C1CCCCC1 (configuration not stated),13.2,13%,4.05%,21.5,2.6%,14.2%
O=C(NC12OC3CC(CC(C3)O1)O2)NC12OC3CC(CC(C3)O1)O2,3.6,0.35%,14.2%,-3.85,-30.3%,2.2%
COc1cccc(C(N)C(=O)O)c1 (configuration not stated),-22.9,-16.2%,-5.25%,-26.2,-12.4%,-17.4%
CCCCCCOC(=O)C(O)C(C)(Cl)c1ccccc1 (configuration not stated),11.3,9.9%,4.6%,15.9,12.6%,13.7%
CCC(=O)Nc1ccc(C)cc1C,23.7,12.9%,9.8%,13.7,2.6%,3.45%
C/C=C\C=N\NC(=O)C(=O)N/N=C/C=C\C,0.9,-17.1%,-7.55%,-56.5,-8.5%,-0.75%
COCN(Cc1ccccc1)C[Si](C)(C)C,39.5,2%,1.3%,-20,14.2%,-9.6%

SMILES,growth inhibition [1] [%],growth inhibition [2],growth inhibition [3],growth inhibition [4] [%],growth inhibition [5],growth inhibition [6]
CC(C)OC(=O)c1ccc(NCC2=CC(=O)C=CC2=O)cc1,39.1,79.2% (active),63.5%,57.1,46.1%,88.2% (active)
CCCCNC[C@@H](O)[C@H](O)COS(C)(=O)=O,0.4,-11.7%,-8.65%,-24.1,-13.7%,-7.05%
Nc1ccc2cccc(N)c2n1,34.5,12.2%,8.85%,5.9,-5.65%,-0.55%
CSc1ncc2c(C#N)c3ccccn3c(=O)c2n1,6.65,-7%,11.2%,-1.5,14.4%,-17.5%
Cc1nc2ccccc2c(Br)c1Br,14.5,7.35%,3.55%,11.2,-4.05%,6.5%
O=c1c2ccccc2[nH]c2ccc(Cl)cc12,47.6,13.9%,24.9%,21.6,-9.65%,61.1%
O=C(CC(c1ccccc1)C(Br)[N+](=O)[O-])c1ccccc1 (configuration not stated),27.6,-0.35%,36.6%,-9.9,40%,32.4%
CC(=O)NC1C(OC(C)=O)OC(COC(c2ccccc2)(c2ccccc2)c2ccccc2)C(O)C1OC(C)=O (configuration not stated),63.9,47.5%,5%,41.2,47.2%,44%
COc1ccc(C2c3cc4c(cc3OC(N3CCOCC3)C2C)OCO4)cc1 (configuration not stated),-12.4,-22.1%,-20.2%,-3.95,-32.9%,-57.2%
COc1ccc(C2OCC(c3ccccc3)O2)cc1 (configuration not stated),-13.4,-7.65%,-18.5%,-37,3.15%,-29.1%
CC(=O)OCc1nc2ncnc(N)c2[nH]1,0.5,-5.65%,-11.4%,-52.4,-3.4%,-4.9%
COc1ccc(N=C2c3cc([N+](=O)[O-])ccc3-c3c2cccc3[N+](=O)[O-])cc1,-5.25,-8.25%,-4.1%,-20.6,3.45%,-7.2%
Nc1nc(Cc2ccccc2)c(-c2ccccc2)c(-c2nc(N)nc(Cc3ccccc3)c2-c2ccccc2)n1,-9.6,14.4%,-26.4%,-5.15,-5.2%,7.85%
CCc1nc2c([nH]1)C(=O)c1ccccc1C2=O,68.1,19.2%,44.2%,9.25,18.7%,42%
CCOC1=C2C(C)(CCC3[C@@]4(C)C=CC(=O)C(C)(C)C4CC(O)[C@@]23C)C(c2ccoc2)C1=O (some centres not stated),54,31%,45.5%,45.3,20.1%,30.8%
NC(=O)CNCc1ccccc1,0.3,-3.75%,12.7%,-52,0.25%,4.25%
CC1(O)CCC(O)CC1CC[N+](C)(C)[O-] (configuration not stated),7.35,1.3%,8.8%,4.75,3.3%,5.55%
O=c1[nH]c2ccccc2c(N=Cc2ccccc2)c1-c1ccccc1,-6.95,-20.6%,-4.6%,-26.8,-12.1%,-0.4%
O=C(O)c1c(Cl)ccc(F)c1Cl,9.45,1.2%,4.5%,-11.9,11.3%,8.35%
O=c1cc(CSc2ncnc3nc[nH]c23)occ1O,-11.3,-4.4%,-2.1%,2.55,11.8%,4.2%
CC1CCCN(C(=O)/C=C/c2ccccc2)C1 (configuration not stated),9.25,-19.2%,-6.45%,-45.8,6.3%,-3.8%
